Rows were chosen to be rich in hits. Some 14% of all compounds tested hit in one or more screens of this group.
HCMV antiviral – inhibitors of human cytomegalovirus; HFF cells, HCMV-luciferase reporter, 72 h; hits give low values; activity change, negative = inhibition, % at 57.5 µM; 410,000 compounds, 4.5% hits; AID 1259415; in the data active means activity change below about -60%; inconclusive means no clear call, values can overlap the other calls; inactive means above about -39%
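Two compound doses tested in HFFs infected with HCMV-luciferase, MOI 1 PFU/cell, 72 h at 37C. Lysate luminescence read with OneGlo; data normalized against buffer-only and 10uM Salinomycin inhibitor controls.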
Pf growth 48h – inhibits P. falciparum growth in the first generation, 48 h | P. falciparum luciferase growth in erythrocytes, 48 h | Potency, µM (top dose mostly 28.7 µM), for the others: at the top dose activity change, negative = inhibition, usual class: inhibitors | 310,000 compounds, 5.9% hits | AID 504832; further: potency means the concentration at half of the fitted maximal effect
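Read-out is firefly luciferase luminescence from an integrated reporter in P. falciparum, so falling signal marks reduced parasite growth. Infected erythrocytes were at 2% hematocrit and 0.1% parasitemia (final) in Albumax-supplemented RPMI 1640.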
HCV inh – HCV inhibition. Huh7.5.1 HCVcc-Cre infection, luciferase reporter, 44 h. Potency, µM (top dose mostly 41.8 µM), for inactives: at the top dose activity change, negative = inhibition, usual class: inhibitors. 340,000 compounds, 3.4% hits; further: potency means the concentration at half of the fitted maximal effect
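Infectious HCVcc-Cre (~0.5 moi) was added to cells just after compound, with cells seeded 4 h earlier at 1,000 per well. Luciferase activity after 44 h culture reported infection; substrate was incubated 15 min at room temperature before reading.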
LASV entry inh – inhibitors of Lassa virus binding or cell entry | Potency, µM (highest dose often 37.9 µM), inactives show top-dose activity change, negative = inhibition, usual class: inhibitors | 300,000 compounds, 1.2% hits | Lassa virus pseudotype entry inhibition, cell reporter | AID 540256; calls by dose curve; tested in HEK293 cells; further: potency means the concentration at half of the fitted maximal effect; nearly all actives have a fitted effect of over 50% in size
Pf growth 96h – P. falciparum growth inhibition at 96 hours; 320,000 compounds, 6.9% hits; P. falciparum luciferase reporter growth, 96 h; Potency, µM (titrated, usually from 28.7 µM), without a hit: top-dose activity change, negative = inhibition, most hits filed as inhibitors; further: potency means the concentration at half of the fitted maximal effect
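Erythrocytes infected with luciferase-expressing P. falciparum were dispensed at 2% hematocrit and 0.05% parasitemia (final), then incubated with compounds 96 hours at 37 C in 5% CO2. Luminescence after detection reagent addition reported growth.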
Marburg entry inh – inhibitors of Marburg virus binding or cell entry; Marburg virus pseudotyped entry inhibition, cell reporter; Potency, µM (series often up to 37.8 µM), inactives show top-dose activity change, negative = inhibition, most hits filed as inhibitors; 300,000 compounds, 1.8% hits; AID 540276; calls by dose curve; tested in HEK293 cells; further: potency means the concentration at half of the fitted maximal effect
An asterisk follows results filed as active; ? = inconclusive; nt = not tested or not shown; [ ] = remark or other dose. Unless noted, the call rests on the fitted dose curve; in most records, active means well fitted inhibition curve with a large enough effect; inconclusive means small, poorly fitted or top-dose-only effect, or another doubt; inactive means no such curve, though single readings can be large or run the other way. On the % scale 0 is the no-effect control and ±100 the full control effect.

SMILES	HCMV antiviral	Pf growth 48h	HCV inh	LASV entry inh	Pf growth 96h	Marburg entry inh
CCN(CCCNC(=O)CN(C)S(=O)(=O)c1cccc2nsnc12)c1cccc(C)c1	-14	?	?	?	8.3µM*	-4%
COC(=O)[C@@H]1CC[C@H](C)[C@@H](c2ccc(C)cc2)N1C(=O)c1ccc(/C=N/O[C@@H](C)c2cn([C@H](CO)Cc3ccccc3)nn2)cc1	nt	3.7µM*	-9%[8.37 µM]	?	4.7µM*	?
CCN(CC)CCN1C(=O)C(O)=C(C(=O)c2ccco2)[C@@H]1c1ccccn1	nt	nt	nt	nt	nt	16%[46.1 µM]
CC1=C(C)CC2(SC1)C(=O)N(c1ccccc1)N=C2N (stereo not drawn)	55	40%	12%	25%	8%	?
CCOC(=O)c1c(-c2ccccc2Cl)cn2ccccc12	?	-26%	?	13µM*	6%	?
CC(C)(C)NC(=O)C(c1cccs1)N(Cc1ccc(F)cc1)C(=O)c1csnn1 (stereo not drawn)	2	9.3µM*	-11%	?	33%	?
CCOc1ccc(-c2cn3c(n2)sc2cc(C(=O)NC4CCCc5ccccc54)ccc23)cc1 (stereo not drawn)	nt	nt	nt	28%[46.1 µM]	nt	nt
Cc1cccc(-n2c(CNC(=O)c3cccc(F)c3)nnc2SCC(=O)Nc2ccccc2F)c1	-2	nt	nt	?	nt	?
COc1ccccc1NC(=S)NC(=O)c1c(-c2ccccc2Cl)noc1C	?	?	?	nt	22%	nt
COCCCn1cc(CN2CC(N3CCN(Cc4ccccc4F)CC3)CS2(=O)=O)nn1 (stereo not drawn)	11	nt	nt	nt	nt	nt
CCOC(=O)c1ccc(NC(=O)CSc2nnc(C3CCCCC3)n2C)cc1	-30	6.6µM*	3%	-3%	8.3µM*	-10%
NC(=O)C1CCN(c2ccc(S(=O)(=O)N3CCC(Cc4ccccc4)CC3)cn2)CC1	-67*	31%	?	?	-3%	?
O=C(CCC(=O)N1CCOc2ccc(Cl)cc21)NCc1ccccc1	-35	-14%	-15%	nt	12µM*	nt
CCCc1cc(=O)[nH]c(SCC(=O)NCc2ccc3c(c2)OCO3)n1	-14	4%	23%	0%[46.1 µM]	12µM*	0%[46.1 µM]
CN1C(=O)c2cccc3c(S(=O)(=O)Nc4cccc(C(=O)O)c4)ccc1c23	2	nt	nt	8%[46.1 µM]	nt	5%[46.1 µM]
CC1NC(=S)N(C2CCCCC2)C1=O (stereo not drawn)	-27	29%	0%	nt	4.7µM*	-1%[46.1 µM]
CCN(CC)CCCN1C=C2C(=O)C(C)(OC(=O)C3CCCC3)C(=O)C=C2C=C1c1ccsc1 (stereo not drawn)	-30	10µM*	3%	nt	?	?
CCN(C(=O)Cn1nc(Cc2ccncc2)c2ccccc2c1=O)c1ccc(OC)cc1	-21	nt	nt	12%[46.1 µM]	nt	?
COc1ccc(NC(=O)c2ccc(Cl)c(S(=O)(=O)NCC3CCCO3)c2)c(OC)c1 (stereo not drawn)	nt	?	?	nt	12µM*	nt
O=[N+]([O-])c1ccc2c(c1)CO[C@]21O[C@H](CCO)C[C@H](O)[C@H]1O	-18	nt	nt	nt	nt	nt
O=C1N=C2C=CC=CC2c2ccccc21 (stereo not drawn)	nt	nt	nt	nt	nt	17%
CC(=O)c1ccc(N2CCN(c3ccc(C(N)=O)cc3[N+](=O)[O-])CC2)cc1	?	-14%	-9%	nt	-24%	nt
Cc1cc(C)c(NC(=O)Cn2c(=O)n(-c3cccc(C(F)(F)F)c3)c(=O)c3c(C)c(C)sc32)c(C)c1	-24	nt	nt	6%[46.1 µM]	nt	-31%[46.1 µM]
Cc1onc(-c2ccccc2)c1C(=O)N1CCCC(C)(C(=O)NS(=O)(=O)C2CC2)C1 (stereo not drawn)	0	nt	nt	nt	nt	nt
CN(C(=O)CSc1ncnc2c(-c3cccs3)nsc12)C1CCCCC1	16	nt	nt	nt	nt	nt
SMILES	HCMV antiviral	Pf growth 48h	HCV inh	LASV entry inh	Pf growth 96h	Marburg entry inh
CS(=O)(=O)c1ccc(Nc2nccc3[nH]c(-c4ccsc4)cc23)cc1	-9	nt	nt	nt	nt	nt
CCc1ccccc1NC(=O)COC(=O)c1c(C)nsc1NC	?	-18%	4.5µM*	nt	20%	nt
Cn1c(-c2ccccc2)cnc1NCc1cccc([N+](=O)[O-])c1	20	3%	-12%	nt	28%	nt
CCN(CC)C(=O)COc1ccc(-c2nnc(N3CCCCC3)c3ccccc23)cc1	-31	?	?	-2%	2%	-3%
CCCn1nc(NC(=O)c2cccs2)c2cc3cc(OC)ccc3nc21	-16	?	10µM*	?	-21%	-9%
Cc1cc(N2CCCC2=O)cc(C)c1S(=O)(=O)NCCOc1ccccc1	-77*	-15%	?	-1%	74%	-25%
COc1ccc(NC(=O)c2cccc(S(=O)(=O)N3CCc4ccccc43)c2)cn1	?	?	?	-1%	12µM*	-15%[46.1 µM]
CC[N+]1=C(C)C(C)(C)c2cc(C)ccc21	-94*	?	13µM*	nt	7%	nt
OC(COCc1ccc2c(c1)OCO2)CN1CCCCC1 (stereo not drawn)	-33	0%	10%	nt	12µM*	nt
COC(=O)C(c1ccccc1)(c1cn(Cc2ccccc2)c2ccccc12)C(Nc1ccccc1)c1ccccc1 (stereo not drawn)	-21	nt	nt	nt	nt	nt
O=C(Nc1cccc2ccccc12)c1ccc([N+](=O)[O-])cc1	-14	27%	-6%	nt	7.4µM*	nt

Screening results from PubChem.
